Tgondii IFNg – blocks Toxoplasma gondii growth in the presence of IFN-gamma | Toxoplasma gondii growth in IFN-gamma-treated host cells; hits give low values | activity change, negative = inhibition, % (concentration not given with the values) | 69,000 tested, 3.8% active | AID 1259416; in the data active = activity change below about -70%, passing the limit was not always enough;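 also: host cells are HeLa cells infected with Toxoplasma gondii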
Each line names hits and unclear results; the compound was inactive in the other large screens; ! = not confirmed by another sample. Shown is part of a subset that was picked to be rich in hits.

CC(C)c1ccc(C(=O)N=C(N)N)cc1S(C)(=O)=O	none
Cc1nnc(-c2cccc(-c3ccc4c(c3)OCCO4)c2)o1	none
CCn1c(CN2CC[C@@H](c3sccc3C)[C@H](O)C2)nc2ccccc21	none
CCn1ncc(-c2csc(NC(=O)c3oc4cc(OC)ccc4c3C)n2)c1C	none
O=C(O)C1CC(N2CCCC2)CCN1C(=O)Cc1cccc(F)c1 (centres undefined)	none
O=C(c1ccccc1)N1CCc2c([nH]c3ccccc23)C1c1ccc(Cl)cc1 (centres undefined)	Tgondii IFNg -99
Cc1[nH]c2ccc(CNC(=O)CCc3cnccn3)cc2c1C	none
O=C(CN1C(=O)CCc2cc(S(=O)(=O)N3CCCCC3)ccc21)Nc1cccc(Cl)c1	Tgondii IFNg -88
Cc1cccnc1CN1CCC2(CC(NC(=O)c3cnn(C)c3)C2)C1 (centres undefined)	none
CC(c1ccon1)N(C)CC(=O)Nc1nc2ccccc2[nH]1 (centres undefined)	none
O=C1NCC[C@@]12CN(S(=O)(=O)C1CC1)C[C@H]2c1ccccc1	none
CC(C)N1C(=O)N(C)C2(CCN(Cc3ccc4c(c3)Cc3ccccc3-4)CC2)C1=O	none
CCN1c2cc(F)ccc2C(=O)NC12CCN(C(=O)c1ccc(OC)c(OC)c1)CC2	none
CCOc1ccc(NS(=O)(=O)c2ccc(NC(=O)c3cccs3)cc2)cc1	none
c1coc(Cn2ccnc2-c2ccc(-c3ccn[nH]3)o2)c1	none
COc1ccc(-c2nc(Cn3nnc(C(=O)Nc4cccc(Cl)c4)c3C)c(C)o2)c(OC)c1	none
COCCn1nnnc1C(C(C)C)N1CCN(C2CCCCC2)CC1 (centres undefined)	none
Cc1nc2c(c(=O)[nH]1)CCN(C(=O)c1cccc(N3CCCCS3(=O)=O)c1)C2	none
CCOc1ccc(-c2nc3c(s2)CN(C(=O)Nc2ccc(C)cc2C)CC3)cc1	none
COc1ccc(-c2nc(Cn3c(C)cc(C)c(-c4nc(-c5ccccc5)no4)c3=O)c(C)o2)cc1	Tgondii IFNg -86
Cc1cnc(-n2cnnc2)c(-c2ccc(S(C)(=O)=O)cc2)c1	none
COc1cc(COc2ccc3c(C)c(Cc4ccccc4)c(=O)oc3c2)cc(OC)c1OC	none
O=C(CC1Nc2c3ccccc3nc(=S)n2C1=O)NCc1cccs1 (centres undefined)	none
Cc1cc(C(=O)N2CCC(c3cc4c(ncn4C)c(NCC4CC4)n3)CC2)ccc1Cl	Tgondii IFNg -85.0
O=C(COc1ccccc1)N1CCC2(CC(=O)N(c3cccc(F)c3)C2)C1 (centres undefined)	none
CCCOC1CCCN(C(=O)C(=O)N(C)c2ccccc2)C1 (centres undefined)	none
O=C(O)C(c1ccc(O)cc1)n1cnnn1 (centres undefined)	none
Cn1cc(CN2CCCC3(COCCN(c4cccc(C#N)c4)C3)C2)cn1 (centres undefined)	none
CCS(=O)(=O)N1CCC2(CC1)COC(COc1ccccn1)C2 (centres undefined)	none
C[C@@H]1CN([C@@H](C)CO)C(=O)c2cc(NS(=O)(=O)c3ccc(Cl)cc3)ccc2O[C@@H](C)CCCCO[C@H]1CN(C)Cc1ccncc1	none
O=C(COCC1COc2ccccc2O1)N1CCC(Oc2cccnc2)CC1 (centres undefined)	none
CCOc1ccc(CC(=O)NCCc2csc(-c3cccc(F)c3)n2)cc1	none
O=C(Nc1cccc(N2CCC(NCCc3ccccc3C(F)(F)F)CC2)c1)c1ccncc1	none
CC(=O)Oc1cc2c(c(C)c1OC(C)=O)CC=C1[C@@]2(C)CC[C@@]2(C)C3C[C@](C)(C(=O)O)CC[C@]3(C)CC[C@]12C (some centres undefined)	Tgondii IFNg -81
C[C@H]1[C@H](C)CC[C@]2(C(=O)O)CC[C@]3(C)C(=CCC4[C@@]5(C)C[C@@H](O)[C@H](O)[C@@](C)(CO)C5[C@H](O)C[C@]43C)[C@H]12 (some centres undefined)	none
CCN(CC)C(=O)[C@@H]1C[C@H](N)CN1C(=O)CCc1cc(Cl)no1	none
OCCOCCN1CCN(C2=Nc3ccccc3Sc3ccccc32)CC1	none
CC1(C)CC(NC(=O)c2cc(=O)[nH]c(-c3ccccc3)n2)c2ccccc2O1 (centres undefined)	none
COc1cccc2c1OCCCN(c1ccc(-c3nccn3C)nn1)C2	none
Cc1cccc(Cn2cnc3sc4c(c3c2=O)CCCC4)c1	none
COc1ccc(CNC(=O)CN(C(=O)c2csnn2)c2ccc3c(c2)OCO3)cc1	none
Cc1cc(C)c(C(=O)N2CCC3(C=Cc4ccccc43)CC2)c(=O)[nH]1	none
CC(=O)Nc1ccc(OCc2ncc(C(F)(F)F)cc2Cl)cc1	none
Cc1nc2cc3c(=O)oc(C)nc3cc2c(=O)o1	none
COc1ccccc1C(=O)NCCc1sc(-c2ccc(Cl)cc2)nc1C	Tgondii IFNg -107
O=C(NCc1cccc(Cl)c1)c1c(O)c2cccnc2n(-c2ccc(F)cc2)c1=O	none
CCN1c2cc(C)ccc2-n2cccc2C12CCN(C(=O)Nc1cccc(OC)c1)CC2	none
CCC(=O)Nc1cccc(OCC(=O)N(C)C(C)c2nccs2)c1 (centres undefined)	none
CC(C)c1ccc2c(c1)CCC1C(C)(C(N)=O)CCCC21C (centres undefined)	Tgondii IFNg -72
Cc1nnc(-c2coc(S(=O)(=O)N3CCC(N4CCCCC4)CC3)c2)o1	none
CC(=O)[C@H]1[C@H](C#N)C[C@H]2[C@@H]3CC=C4C[C@@H](O)CC[C@]4(C)[C@H]3CC[C@@]21C	Tgondii IFNg -84
COc1ccc(NC(=O)c2nc(Nc3ccc(C)cc3)c3ccccc3n2)cc1Cl	none
O=C(c1cc(COc2c(F)cccc2F)on1)N1CCCC(c2ccccc2)CC1 (centres undefined)	none
O=C(O)c1ccc(C2CCN(C(=O)Cc3cccnc3)C2)cc1 (centres undefined)	none
OC1CCC(c2nc(CCc3ccccc3)nn2-c2ccccn2)CC1 (centres undefined)	none
Cc1nnc2n1N=C(c1ccc(-c3ccc(Cl)c(Cl)c3)o1)CS2	none
CC1(C)CCC(c2ccc(Cl)cc2)=C(CN2CCN(c3ccc(C(=O)NS(=O)(=O)c4ccc(N[C@H](CCN5CCOCC5)CSc5ccccc5)c(S(=O)(=O)C(F)(F)F)c4)cc3)CC2)C1	Tgondii IFNg -72.1
CC(c1cccnc1)N(C)Cc1ccc(-n2ccnc2)cc1 (centres undefined)	none
Cc1nc2ccccc2n1CC(O)Cn1c2ccccc2c2ccccc21 (centres undefined)	none
CCc1cc(-c2ccc3c(c2)OCCO3)ccc1NC(C)=O	none
CCOC(=O)C1CCN(C(=O)c2oc3ccc4c(c3c2C)C(O)CC2(CCCCC2)O4)CC1 (centres undefined)	Tgondii IFNg -80.5
Fc1ccc(N2CCC3(CC2)CC(c2cccnc2)CO3)cc1 (centres undefined)	Tgondii IFNg -82
c1ccc2c(N3CCOCC3)nc(N3CCOCC3)nc2c1	none
CC1=C(C(=O)NCCCN2CCCC2)C2(CCN(S(=O)(=O)c3cccs3)CC2)OC1=O	none
COC(C)c1cccc(-c2cnc(-n3cnnc3)c(C)c2)c1 (centres undefined)	none
COc1ccccc1NC(=O)c1cccc(-c2cc3ccccc3oc2=O)c1	none
COc1ccc(CN2CC3(COC(C(=O)N4CCCC4)C3)c3ccccc32)cc1 (centres undefined)	Tgondii IFNg -79
CC1=C(C(=O)OCCN(Cc2ccccc2)c2ccccc2)C(c2cccc([N+](=O)[O-])c2)C(P2(=O)OCC(C)(C)CO2)=C(C)N1 (centres undefined)	none
COc1ccc(C[C@H](N)C(=O)N[C@@H]2[C@@H](CO)OC(n3cnc4c(N(C)C)ncnc43)[C@@H]2O)cc1 (some centres undefined)	Tgondii IFNg -80!
O=c1cc(Cn2cccn2)nc2cc(-c3ccccn3)[nH]n12	none
COc1cccc(-c2nn(-c3ccccc3)cc2CN2CCC(CN3CCOCC3)CC2)c1	none
Cc1oc(-c2ccc(NC(=O)c3ccsc3)cc2)nc1Cn1cccn1	none
Cc1cc2cc(CN(C)c3ccc4c(c3)OCO4)c(=O)n(C)c2cc1C	none
COC(=O)c1ccc(S(=O)(=O)N2CC(c3ccccn3)C2)n1C	none
COc1ncc(C(=O)N2CCOC(c3ccc(Cl)c(Cl)c3)C2)cn1 (centres undefined)	none
N#Cc1ccc(N2CCC3(CC2)CC(c2cccnc2)CO3)cc1 (centres undefined)	none
COc1ccc(-c2nc(N3CCCC3)c3ccccc3n2)cc1	none
O=C(NCC(c1ccccc1)c1c[nH]c2ccccc12)c1ccc(C(F)(F)F)cc1 (centres undefined)	Tgondii IFNg -88.1
COc1ccccc1-c1cccc(-c2nc(C(=O)NCc3ccncc3)cc3c2[C@H](CCO)N([S@@](=O)C(C)(C)C)C3)c1	none

Source: PubChem
